# Measured values published in PubChem BioAssay AID1159580 (chemical genetic matrix, 2015).
# Several values for one entry are separate records, joined by “and”; a condition that tells them apart may be missing. Equal values may be shown once. Hit rate of the full screen: of about 5,500 compounds, about 2,000 (36%) were called active. Roughly 18% stayed inconclusive and do not appear here. No stated cut-off is given here; in the data, active means normalized growth mostly below about 0.91 (no sharp cut-off); inconclusive means no clear call, values can overlap the other calls; inactive means mostly above about 0.92. The list shows a part of the results.
# Assay: chemical genetic growth profiling, strain panel (AID 1159580);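 further: tested at 20 µM; growth read once vehicle control cultures reached saturation at 30 °C; 1 = growth at the plate median or of vehicle wells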
# Details: S. cerevisiae deletion strains, growth OD
structure (smiles),measurement,setting,value
O=C(Oc1cc(O)cc2c1C[C@@H](OC(=O)c1cc(O)c(O)c(O)c1)[C@@H](c1cc(O)c(O)c(O)c1)O2)c1cc(O)c(O)c(O)c1,normalized growth,"locus YAL021C, strain ccr4, stronger effect = lower value",1.01 (inactive)
same,normalized growth,"locus YAL026C, strain drs2, stronger effect = lower value",0.988 (inactive)
same,normalized growth,"locus YAL030W, strain snc1, stronger effect = lower value",1.01 (inactive)
same,normalized growth,"locus YBL061C, strain skt5, stronger effect = lower value",1.01 (inactive)
same,normalized growth,"locus YBR009C, strain hhf1, stronger effect = lower value",1.01 (inactive)
same,normalized growth,"locus YBR021W, strain FUR4, stronger effect = lower value",1.05 (inactive)
same,normalized growth,"locus YBR023C, strain chs3, stronger effect = lower value",1.02 (inactive)
same,normalized growth,"locus YBR171W, strain sec66, stronger effect = lower value",0.994 (inactive)
same,normalized growth,"locus YBR229C, strain ROT2, stronger effect = lower value",0.482 (active)
same,normalized growth,"locus YBR231C, strain swc5, stronger effect = lower value",1.02 (inactive)
same,normalized growth,"locus YBR279W, strain paf1, stronger effect = lower value",1.01 (inactive)
same,normalized growth,"locus YCL011C, strain gbp2, stronger effect = lower value",0.979 (inactive)
same,normalized growth,"locus YCL016C, strain dcc1, stronger effect = lower value",1.01 (inactive)
same,normalized growth,"locus YCL029C, strain bik1, stronger effect = lower value",0.668 (active)
same,normalized growth,"locus YCL061C, strain MRC1, stronger effect = lower value",0.983 (inactive)
same,normalized growth,"locus YCL069W, strain vba3, stronger effect = lower value",0.992 (inactive)
same,normalized growth,"locus YCR088W, strain abp1, stronger effect = lower value",0.992 (inactive)
same,normalized growth,"locus YDL005C, strain med2, stronger effect = lower value",1.01 (inactive)
same,normalized growth,"locus YDL035C, strain GPR1, stronger effect = lower value",0.133 (active)
same,normalized growth,"locus YDL040C, strain nat1, stronger effect = lower value",0.998 (inactive)
same,normalized growth,"locus YDL074C, strain BRE1, stronger effect = lower value",0.334 (active)
same,normalized growth,"locus YDL101C, strain DUN1, stronger effect = lower value",0.147 (active)
same,normalized growth,"locus YDL185W, strain tfp1, stronger effect = lower value",0.872 (active)
same,normalized growth,"locus YDL192W, strain arf1, stronger effect = lower value",0.638 (active)
same,normalized growth,"locus YDR001C, strain nth1, stronger effect = lower value",0.986 (inactive)
same,normalized growth,"locus YDR069C, strain doa4, stronger effect = lower value",1 (inactive)
same,normalized growth,"locus YDR101C, strain arx1, stronger effect = lower value",0.806 (active)
same,normalized growth,"locus YDR137W, strain rgp1, stronger effect = lower value",0.99 (inactive)
same,normalized growth,"locus YDR159W, strain sac3, stronger effect = lower value",1.04 (inactive)
same,normalized growth,"locus YDR162C, strain NBP2, stronger effect = lower value",0.0879 (active)
same,normalized growth,"locus YDR195W, strain ref2",1 (inactive)
same,normalized growth,"locus YDR297W, strain sur2, stronger effect = lower value",1.02 (inactive)
same,normalized growth,"locus YDR318W, strain mcm21, stronger effect = lower value",0.736 (active)
same,normalized growth,"locus YDR334W, strain swr1, stronger effect = lower value",0.996 (inactive)
same,normalized growth,"locus YDR335W, strain msn5, stronger effect = lower value",1.01 (inactive)
same,normalized growth,"locus YDR388W, stronger effect = lower value",0.759 (active)
same,normalized growth,"locus YDR392W, strain spt3, stronger effect = lower value",1.02 (inactive)
same,normalized growth,"locus YDR502C, strain sam2, stronger effect = lower value",0.52 (active)
same,normalized growth,"locus YEL003W, strain gim4, stronger effect = lower value",0.983 (inactive)
same,normalized growth,"locus YEL037C, strain rad23, stronger effect = lower value",0.982 (inactive)
same,normalized growth,"locus YEL061C, strain CIN8 (second series), stronger effect = lower value",1 (inactive)
same,normalized growth,"locus YEL061C, strain CIN8, stronger effect = lower value",0.438 (active)
same,normalized growth,"locus YER015W, strain faa2, stronger effect = lower value",0.989 (inactive)
same,normalized growth,"locus YER016W, strain bim1, stronger effect = lower value",1.02 (inactive)
same,normalized growth,"locus YER110C, stronger effect = lower value",0.956 (inactive)
same,normalized growth,"locus YER111C, strain swi4, stronger effect = lower value",0.974 (inactive)
same,normalized growth,"locus YER155C, strain BEM2 (second series), stronger effect = lower value",0.975 (inactive)
same,normalized growth,"locus YER155C, strain BEM2, stronger effect = lower value",0.775 (active)
same,normalized growth,"locus YER167W, strain BCK2, stronger effect = lower value",0.492 (active)
same,normalized growth,"locus YFR010W, strain ubp6, stronger effect = lower value",0.997 (inactive)
same,normalized growth,"locus YGL078C, strain dbp3, stronger effect = lower value",0.99 (inactive)
same,normalized growth,"locus YGL086W, strain mad1, stronger effect = lower value",0.431 (active)
same,normalized growth,"locus YGL167C, strain pmr1, stronger effect = lower value",1.01 (inactive)
same,normalized growth,"locus YGL173C, strain kem1, stronger effect = lower value",1.02 (inactive)
same,normalized growth,"locus YGL227W, strain vid30, stronger effect = lower value",0.994 (inactive)
same,normalized growth,"locus YGL240W, strain doc1, stronger effect = lower value",1.05 (inactive)
same,normalized growth,"locus YGL248W, strain PDE1, stronger effect = lower value",0.24 (active)
same,normalized growth,"locus YGL253W, strain hxk2, stronger effect = lower value",1.03 (inactive)
same,normalized growth,"locus YGR078C, strain PAC10, stronger effect = lower value",0.621 (active)
same,normalized growth,"locus YGR135W, strain pre9, stronger effect = lower value",0.62 (active)
same,normalized growth,"locus YGR252W, strain gcn5, stronger effect = lower value",0.658 (active)
same,normalized growth,"locus YHR013C, strain ard1, stronger effect = lower value",1.02 (inactive)
same,normalized growth,"locus YHR027C, strain rpn1, stronger effect = lower value",1.02 (inactive)
same,normalized growth,"locus YHR030C, strain SLT2, stronger effect = lower value",1.01 (inactive)
same,normalized growth,"locus YHR079C, strain IRE1 (second series), stronger effect = lower value",0.79 (active)
same,normalized growth,"locus YHR079C, strain IRE1, stronger effect = lower value",1 (inactive)
same,normalized growth,"locus YHR094C, strain hxt1, stronger effect = lower value",0.932 (inactive)
same,normalized growth,"locus YHR129C, strain ARP1, stronger effect = lower value",0.337 (active)
same,normalized growth,"locus YHR142W, strain chs7, stronger effect = lower value",1.01 (inactive)
same,normalized growth,"locus YHR200W, strain rpn10, stronger effect = lower value",0.661 (active)
same,normalized growth,"locus YIL066C, strain RNR3, stronger effect = lower value",0.096 (active)
same,normalized growth,"locus YIL073C, strain SPO22, stronger effect = lower value",0.241 (active)
same,normalized growth,"locus YIL125W, strain kgd1, stronger effect = lower value",0.958 (inactive)
same,normalized growth,"locus YIR030C, strain dcg1, stronger effect = lower value",0.889 (active)
same,normalized growth,"locus YJL092W, strain hpr5, stronger effect = lower value",0.989 (inactive)
same,normalized growth,"locus YJL095W, strain BCK1 (second series), stronger effect = lower value",1.02 (inactive)
same,normalized growth,"locus YJL095W, strain BCK1, stronger effect = lower value",0.115 (active) and 0.99 (inactive)
same,normalized growth,"locus YJL115W, strain asf1, stronger effect = lower value",1 (inactive)
same,normalized growth,"locus YJL129C, strain trk1, stronger effect = lower value",1.03 (inactive)
same,normalized growth,"locus YJL134W, strain LCB3, stronger effect = lower value",0.551 (active)
same,normalized growth,"locus YJL154C, strain vps35, stronger effect = lower value",0.988 (inactive)
same,normalized growth,"locus YJL164C, strain tpk1, stronger effect = lower value",1.01 (inactive)
same,normalized growth,"locus YJL166W, strain qcr8, stronger effect = lower value",1.04 (inactive)
same,normalized growth,"locus YJL168C, strain set2, stronger effect = lower value",0.937 (inactive)
same,normalized growth,"locus YJL187C, strain SWE1 (second series), stronger effect = lower value",0.104 (active)
